# Where two headings read alike, the source gives them in different places.
# What was measured:
# [1] = system: GRK4; settings: concentration: 1 μM, replicates: in singlicate; n = 1
# [2] = system: GRK7; settings: concentration: 1 μM, replicates: in singlicate; n = 1
# [3] = system: GSK3A; settings: concentration: 1 μM, replicates: in singlicate; n = 1
# [4] = system: GSK3B; settings: n = 1
# [5] = system: T1, HASPIN; settings: concentration: 1 μM, replicates: in singlicate; n = 1
# T1 construct: gene GSG2
# [6] = system: HCK; settings: concentration: 1 μM, replicates: in singlicate; n = 1
# [7] = system: HIPK1; settings: concentration: 1 μM, replicates: in singlicate; n = 1
# [8] = system: HIPK2; settings: concentration: 1 μM, replicates: in singlicate; n = 1
# [9] = system: HIPK3; settings: concentration: 1 μM, replicates: in singlicate; n = 1
# [10] = system: HIPK4; settings: concentration: 1 μM, replicates: in singlicate; n = 1
# [11] = system: HPK1; settings: concentration: 1 μM, replicates: in singlicate; n = 1
# [12] = system: HUNK; settings: concentration: 1 μM, replicates: in singlicate; n = 1
# [13] = system: ICK; settings: concentration: 1 μM, replicates: in singlicate; n = 1
# [14] = system: IGF1R; settings: concentration: 1 μM, replicates: in singlicate; n = 1
# [15] = system: T2, IKK-alpha; settings: concentration: 1 μM, replicates: in singlicate; n = 1
# T2 construct: gene CHUK
# [16] = system: T3, IKK-beta; settings: concentration: 1 μM, replicates: in singlicate; n = 1
# T3 construct: gene IKBKB
# [17] = system: T4, IKK-epsilon; settings: concentration: 1 μM, replicates: in singlicate; n = 1
# T4 construct: gene IKBKE
# [18] = system: INSRR; settings: concentration: 1 μM, replicates: in singlicate; n = 1
# [19] = system: INSR; settings: concentration: 1 μM, replicates: in singlicate; n = 1
# [20] = system: IRAK1; settings: concentration: 1 μM, replicates: in singlicate; n = 1
# [21] = concentration: 1 μM, replicates: in singlicate
# 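Further: KINOMEscan kinase panel screen.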
smiles,measurement,setting,value
COC(=O)Nc1nc2cc(Oc3ccc(NC(=O)Nc4cc(F)ccc4F)cc3)ccc2[nH]1.Cl [GW701424],%Inh,[1],0%
same,%Inh,[2],0%
same,%Inh,[3],3%
same,%Inh,[4]; [21],11%
same,%Inh,[5],0%
same,%Inh,[6],6%
same,%Inh,[7],0%
same,%Inh,[8],0%
same,%Inh,[9],5%
same,%Inh,[10],29%
same,%Inh,[11],30%
same,%Inh,[12],20%
same,%Inh,[13],0%
same,%Inh,[14],18%
same,%Inh,[15],33%
same,%Inh,[16],4%
same,%Inh,[17],16%
same,%Inh,[18],0%
same,%Inh,[19],0%
same,%Inh,[20],36%
O=C(NCCNc1ccnc(Nc2ccc(F)cc2)n1)c1cc2ccccc2s1 [GSK1379874],%Inh,[1],0%
same,%Inh,[2],0%
same,%Inh,[3],0%
same,%Inh,[4]; [21],6%
same,%Inh,[5],19%
same,%Inh,[6],0%
same,%Inh,[7],0%
same,%Inh,[8],0%
same,%Inh,[9],0%
same,%Inh,[10],0%
same,%Inh,[11],33%
same,%Inh,[12],12%
same,%Inh,[13],0%
same,%Inh,[14],0%
same,%Inh,[15],0%
same,%Inh,[16],0%
same,%Inh,[17],22%
same,%Inh,[18],0%
same,%Inh,[19],0%
same,%Inh,[20],16%
NS(=O)(=O)CCc1cccc(Nc2nccc(-c3c(-c4cccc(NC(=O)c5c(F)cccc5F)c4)nn4ccccc34)n2)c1 [GSK336735],%Inh,[1],43%
same,%Inh,[2],12%
same,%Inh,[3],20%
same,%Inh,[4]; [21],6%
same,%Inh,[5],0%
same,%Inh,[6],98.9%
same,%Inh,[7],0%
same,%Inh,[8],0%
same,%Inh,[9],8%
same,%Inh,[10],25%
same,%Inh,[11],56%
same,%Inh,[12],0%
same,%Inh,[13],0%
same,%Inh,[14],73%
same,%Inh,[15],0%
same,%Inh,[16],0%
same,%Inh,[17],33%
same,%Inh,[18],62%
same,%Inh,[19],39%
same,%Inh,[20],0%
O=C1NC(=O)C(N2CCc3ccccc32)=C1c1cccc(Cl)c1 [SB-408010],%Inh,[1],29%
same,%Inh,[2],5%
same,%Inh,[3],2%
same,%Inh,[4]; 1 µM,27%
same,%Inh,[5],0%
same,%Inh,[6],25%
same,%Inh,[7],27%
same,%Inh,[8],13%
same,%Inh,[9],7%
same,%Inh,[10],0%
same,%Inh,[11],19%
same,%Inh,[12],20%
same,%Inh,[13],40%
same,%Inh,[14],0%
same,%Inh,[15],0%
same,%Inh,[16],10%
same,%Inh,[17],0%
same,%Inh,[18],0%
same,%Inh,[19],0%
same,%Inh,[20],0%
CCn1cnc2c(N)ncnc21 [GW345098],%Inh,[1],0%
same,%Inh,[2],0%
same,%Inh,[3],6%
same,%Inh,[4]; [21],9%
same,%Inh,[5],25%
same,%Inh,[6],30%
same,%Inh,[7],33%
same,%Inh,[8],5%
same,%Inh,[9],30%
same,%Inh,[10],0%
same,%Inh,[11],0%
same,%Inh,[12],4%
same,%Inh,[13],0%
same,%Inh,[14],3%
same,%Inh,[15],0%
same,%Inh,[16],4%
same,%Inh,[17],0%
same,%Inh,[18],0%
same,%Inh,[19],10%
same,%Inh,[20],0%
Cc1ccc(C(=O)NCC(N)=O)cc1-n1c(C)cc(OCc2ccc(F)cc2F)c(Br)c1=O,%Inh,[1],0%
same,%Inh,[2],0%
same,%Inh,[3],58%
same,%Inh,[4]; [21],0%
same,%Inh,[5],0%
same,%Inh,[6],21%
same,%Inh,[7],46%
same,%Inh,[8],0%
same,%Inh,[9],0%
same,%Inh,[10],0%
same,%Inh,[11],0%
same,%Inh,[12],0%
same,%Inh,[13],0%
same,%Inh,[14],5%
same,%Inh,[15],0%
same,%Inh,[16],0%
same,%Inh,[17],0%
same,%Inh,[18],0%
same,%Inh,[19],0%
same,%Inh,[20],0%
COc1cc2ncn(-c3cc(OCc4sccc4Cl)c(C(N)=O)s3)c2cc1OC [GSK448459],%Inh,[1],30%
same,%Inh,[2],0%
same,%Inh,[3],0%
same,%Inh,[4]; [21],6%
same,%Inh,[5],5%
same,%Inh,[6],0%
same,%Inh,[7],44%
same,%Inh,[8],28%
same,%Inh,[9],23%
same,%Inh,[10],69%
same,%Inh,[11],52%
same,%Inh,[12],0%
same,%Inh,[13],12%
same,%Inh,[14],0%
same,%Inh,[15],0%
same,%Inh,[16],0%
same,%Inh,[17],0%
same,%Inh,[18],0%
same,%Inh,[19],0%
same,%Inh,[20],35%
Cl.Oc1cccc(Nc2ccnc3cc(-c4ccncc4)ccc23)c1 [GW494601],%Inh,[1],0%
same,%Inh,[2],0%
same,%Inh,[3],23%
same,%Inh,[4]; [21],0%
same,%Inh,[5],55%
same,%Inh,[6],97.7%
same,%Inh,[7],0%
same,%Inh,[8],0%
same,%Inh,[9],0%
same,%Inh,[10],0%
same,%Inh,[11],37%
same,%Inh,[12],11%
same,%Inh,[13],0%
same,%Inh,[14],13%
same,%Inh,[15],23%
same,%Inh,[16],0%
same,%Inh,[17],20%
same,%Inh,[18],0%
same,%Inh,[19],0%
same,%Inh,[20],22%

# Source: paper PMC5540273 (PLoS ONE, 2017)
